We go through 19 molecules from PubChem BioAssay (NCI).

Each structure is given as a SMILES string. The panel holds about 83,000 compounds, 20% with a hit somewhere; the sample as a whole holds those more often.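 Plates (96-well) were seeded with cells, treated with compound at one concentration, and incubated for 48 hours before percent growth was determined.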 Values without a mark were called inactive. The source made the active and inactive calls. The calls were made as follows: active = growth percent below 10; inactive = the rest.

Test systems include RPMI-8226 leukemia; OVCAR-8 ovarian; OVCAR-5 ovarian; OVCAR-4 ovarian; SK-OV-3 ovarian; IGROV1 ovarian; OVCAR-3 ovarian; HS 578T breast; NCI/ADR-RES ovarian.
Test in all cases: NCI-60 one-dose screen, 48 h (100 = growth as untreated, 0 = no growth, -100 = all killed)
Common to all, as to settings: 10 µM unless noted

As to `CCCN=C(N)c1ccc(NC(=O)c2ccc(C(=O)Nc3ccc(C(N)=NCCC)cc3)cc2)cc1`, the growth in the assay on RPMI-8226 leukemia was 90.6%; with OVCAR-8 ovarian, 95.7%; with OVCAR-5 ovarian, 94.8%; in the assay on OVCAR-4 ovarian it was 99.7%; in the assay on SK-OV-3 ovarian, 95.6%; with IGROV1 ovarian it was 96.6%. Also, the growth with OVCAR-3 ovarian is 102%; in the assay on HS 578T breast, 102%; with NCI/ADR-RES ovarian, 98.4%.

Turning to `O=C(Nc1ccccc1)Oc1ccccc1-c1ccccc1`, the growth was 96.5% in the assay on RPMI-8226 leukemia; 98.4% in the assay with OVCAR-8 ovarian; 90.5% with OVCAR-5 ovarian; 103% in the assay on OVCAR-4 ovarian; 80.1% in the assay on SK-OV-3 ovarian; 107% in the assay with IGROV1 ovarian. For the same molecule, the growth was 106% with OVCAR-3 ovarian, 93.3% in the assay on HS 578T breast and 99.9% in the assay with NCI/ADR-RES ovarian.

In the case of `Nc1cc(N)c2cccnc2c1O`, the growth was 88% in the assay on RPMI-8226 leukemia; 68.6% in the assay with OVCAR-8 ovarian; 96% in the assay on OVCAR-5 ovarian; 91.2% in the assay with OVCAR-4 ovarian; 101% in the assay on SK-OV-3 ovarian; 66.7% in the assay with IGROV1 ovarian. For the same molecule, the results for the growth with OVCAR-3 ovarian, with HS 578T breast and with NCI/ADR-RES ovarian were 89%, 63.6% and 71.7%, respectively.

For `CSc1nnc2c(=O)n(C)c(=O)n(C)c2n1`, the growth in the assay on OVCAR-8 ovarian is 106%; in the assay with OVCAR-5 ovarian, 100%; with OVCAR-4 ovarian, 105%; in the assay with SK-OV-3 ovarian, 103%; in the assay on IGROV1 ovarian it was 101%; in the assay with OVCAR-3 ovarian, 144%. The figures for the growth in the assay with HS 578T breast and in the assay with NCI/ADR-RES ovarian were 86.6% and 101%, respectively.

Turning to `COc1ccc(C2CC(n3nnnc3-c3ccccc3)=NN2)cc1` (centres undefined), the growth in the assay with RPMI-8226 leukemia was 62.5%; in the assay with OVCAR-5 ovarian, 66.4%; in the assay on OVCAR-3 ovarian, 75.1%; in the assay with HS 578T breast, 99%; in the assay with NCI/ADR-RES ovarian, 49.9%.

Turning to `O=C(N/N=C/c1cccc(O)c1)c1ccccc1Nc1cccc(C(F)(F)F)c1`, the growth was 87.5% in the assay on RPMI-8226 leukemia; 58.9% in the assay with OVCAR-4 ovarian; 78.4% with SK-OV-3 ovarian; 95.3% with IGROV1 ovarian; 62.1% with OVCAR-3 ovarian; 91.8% in the assay with HS 578T breast. The growth in the assay with NCI/ADR-RES ovarian was 83.4%.

With `CC1=NNC(=O)C1CCC(=O)N/N=C(\C)c1ccc2ccccc2c1` (centres undefined), the growth in the assay with RPMI-8226 leukemia is 107%; in the assay on OVCAR-5 ovarian, 77.2%; with OVCAR-4 ovarian, 117%; in the assay on IGROV1 ovarian, 92.6%; in the assay on OVCAR-3 ovarian it was 105%; with HS 578T breast, 114%. Moreover, the growth in the assay with NCI/ADR-RES ovarian was 94.3%.

Turning to `CCNNC(=O)[C@@H]1[C@H](c2cc(OC)c(OC)c(OC)c2)c2cc3c(cc2[C@H](O)[C@H]1CO)OCO3`, the growth was 32.8% with RPMI-8226 leukemia; -13.3% (active) in the assay with OVCAR-8 ovarian; 33.6% in the assay with OVCAR-5 ovarian; 35.2% in the assay on OVCAR-4 ovarian; 1.47% (active) in the assay on SK-OV-3 ovarian; 20.8% in the assay with IGROV1 ovarian. In addition, the growth is -47.8% (active) with OVCAR-3 ovarian, 23.1% in the assay on HS 578T breast and -13.7% (active) in the assay on NCI/ADR-RES ovarian.

For `[O-][n+]1ccccc1CCN(O)CCc1cccc[n+]1[O-]`, the growth in the assay with RPMI-8226 leukemia is 102%; in the assay with OVCAR-5 ovarian, 97.7%; in the assay on OVCAR-4 ovarian, 107%; with SK-OV-3 ovarian, 101%; in the assay on IGROV1 ovarian, 106%; in the assay with OVCAR-3 ovarian, 106%. The growth is 94.5% in the assay with HS 578T breast and 99.8% in the assay with NCI/ADR-RES ovarian.

`CCCC/C(=N\N=C(N)N)c1ccc(F)cc1`: the growth with RPMI-8226 leukemia is 36%; in the assay with OVCAR-8 ovarian, 33.6%; with OVCAR-5 ovarian, 50.5%; in the assay on OVCAR-4 ovarian, 39.7%; with SK-OV-3 ovarian, 13.7%; in the assay on OVCAR-3 ovarian, -11.4% (active). For the same molecule, the growth in the assay with HS 578T breast is 26.1%; in the assay with NCI/ADR-RES ovarian, 7.48% (active).

In the case of `BrC(Br)(Br)c1cnc2ccccc2n1`, the growth is 41.8% in the assay on RPMI-8226 leukemia; 60.3% with OVCAR-5 ovarian; 44.1% with OVCAR-4 ovarian; 69.4% with SK-OV-3 ovarian; -27.5% (active) with OVCAR-3 ovarian; 66.7% in the assay with HS 578T breast. In addition, the growth with NCI/ADR-RES ovarian is 44.3%.

Regarding `COc1ccc(-n2cc(-c3cc(OC)c(OC)c(OC)c3)n(C(C)=O)c2=O)cc1`, the growth in the assay on RPMI-8226 leukemia is 123%; with OVCAR-8 ovarian, 91.8%; in the assay on OVCAR-5 ovarian, 78.3%; in the assay on OVCAR-4 ovarian, 79.9%; with SK-OV-3 ovarian it was 94.6%; in the assay on IGROV1 ovarian, 107%. Also, the results for the growth in the assay on OVCAR-3 ovarian, in the assay on HS 578T breast and in the assay with NCI/ADR-RES ovarian were 108%, 92.3% and 100%, respectively.

In the case of `CCOC(=O)C1=C(C)NC(C)=C(C(=O)OCC)C1c1cc(Br)c(O)c(OC)c1`, the growth in the assay with RPMI-8226 leukemia was 29.9%; with OVCAR-8 ovarian it was 25.2%; with OVCAR-5 ovarian, 66.7%; in the assay with OVCAR-4 ovarian, 47.4%; in the assay with SK-OV-3 ovarian it was 16.9%; in the assay with IGROV1 ovarian, 49.9%. Moreover, the figures for the growth with HS 578T breast and with NCI/ADR-RES ovarian were 4.37% (active) and -14.5% (active), respectively.

`NS(=O)(=O)c1cccc(NC(=O)C(=O)C2C(=O)Nc3ccccc32)c1` (centres undefined): the growth in the assay with RPMI-8226 leukemia was 47.7%; in the assay with OVCAR-8 ovarian, 106%; with OVCAR-5 ovarian, 96%; with OVCAR-4 ovarian it was 102%; with IGROV1 ovarian, 76.4%; with OVCAR-3 ovarian, 96.6%. In addition, the growth in the assay with HS 578T breast is 101%; with NCI/ADR-RES ovarian, 97.5%.

On to `Cn1ncc2c(Nc3ccccc3Cl)nc(Cl)nc21`, for which the growth with RPMI-8226 leukemia is 62.1%; in the assay with OVCAR-8 ovarian, 113%; with OVCAR-5 ovarian, 96.4%; in the assay on OVCAR-4 ovarian, 96.3%; in the assay with SK-OV-3 ovarian it was 104%; in the assay on OVCAR-3 ovarian it was 164%. Further, the growth in the assay on HS 578T breast is 136%; in the assay with NCI/ADR-RES ovarian, 100%.

With `COc1ccc(CNC(=O)COc2ccc(/C=N/Nc3nc4ccccc4s3)cc2)cc1`, the growth with RPMI-8226 leukemia is 27.3%; with OVCAR-8 ovarian, 22.3%; in the assay on OVCAR-5 ovarian, 66.9%; in the assay with OVCAR-4 ovarian it was -37.5% (active); in the assay on IGROV1 ovarian it was 28.8%; with OVCAR-3 ovarian, 25.3%. In addition, the growth in the assay with HS 578T breast was 13.3%; in the assay with NCI/ADR-RES ovarian it was 23.3%.

In the case of `COC(=O)C1NC(=S)N(c2ccc(Cl)cc2)C1/C=C/c1ccccc1` (centres undefined), the growth in the assay on RPMI-8226 leukemia is 95.8%; in the assay on OVCAR-8 ovarian it was 101%; in the assay on OVCAR-5 ovarian, 99.8%; with IGROV1 ovarian, 106%; with OVCAR-3 ovarian, 101%; with HS 578T breast, 107%. For the same molecule, in the assay on NCI/ADR-RES ovarian, the growth was 90%.

Take `CO[C@@H]1[C@H](N(C)C(=O)c2ccccc2)C[C@@H]2O[C@]1(C)n1c3ccccc3c3c4c(c5c6ccccc6n2c5c31)C(=O)NC4=O`: the growth in the assay with RPMI-8226 leukemia is 67.1%; with OVCAR-8 ovarian, 54%; in the assay with OVCAR-5 ovarian it was 57%; in the assay on IGROV1 ovarian, 7.2% (active); in the assay on OVCAR-3 ovarian it was 46.7%; in the assay on HS 578T breast, 20.5%. Further, the growth in the assay with NCI/ADR-RES ovarian was 42.9%.

In the case of `NC(=S)N/N=C(\c1ccc(Cl)cc1)C1CC1`, the growth in the assay on RPMI-8226 leukemia was 67.3%; in the assay on OVCAR-8 ovarian, 70.9%; in the assay with OVCAR-5 ovarian, 95.5%; with OVCAR-4 ovarian it was 68.2%; in the assay on IGROV1 ovarian it was 45.7%; in the assay on OVCAR-3 ovarian, 58.2%. Further, the growth is 99.6% with HS 578T breast and 67.3% with NCI/ADR-RES ovarian.
